± gives the standard deviation of the averaged measurements.
Each molecule was assayed on AEK1 (Tb927.3.2440) (assay: percent reduction in TR-FRET probe signal relative to DMSO control; higher = stronger displacement of ATP-site probe (binding)). Conditions: 1 µM; incubation time 1 h.

Compound | percent reduction in TR-FRET probe signal [%]
Cl.Cl.Fc1cc(-c2cccc3ncc(-c4cnn(C5CCNCC5)c4)nc23)cc(F)c1CN1CCOCC1 | 10.7 ± 13
CC1(C)CNc2cc(NC(=O)c3cccnc3NCc3ccncc3)ccc21.O=P(O)(O)O.O=P(O)(O)O [Motesanib Diphosphate (AMG-706)] | 2.79 ± 7.6
COc1ccc(COc2cc3oc(=O)c4cc(C(C)O)ccc4c3cc2OC)cc1 (stereo not drawn) [Palomid 529 (P529)] | -5.44 ± 9.3
Cc1cc(CS(=O)(=O)c2ccccc2)cc(OCc2ccc(CN3CCC[C@@H]3CO)cc2)c1 | -6.92 ± 5.9
N#CC[C@H](C1CCCC1)n1cc(-c2ncnc3[nH]ccc23)cn1 | 22.6 ± 7.6
O=C(O)CCC(=O)Nc1ccc(Br)cn1 [Bikinin] | -3.76 ± 0.8
C=CC(=O)Nc1cc(Nc2nccc(-c3cn(C)c4ccccc34)n2)c(OC)cc1N(C)CCN(C)C | -8.86 ± 8.3
Cc1cc(Nc2ncc(Cl)c(Nc3ccccc3S(=O)(=O)C(C)C)n2)c(OC(C)C)cc1C1CCNCC1 | -7.62 ± 8.9
Cl.Cl.Clc1ccc(Nc2nnc(Cc3ccncc3)c3ccccc23)cc1 [Vatalanib (PTK787) 2HCl] | 4.61 ± 8.7
Cc1cc(Nc2ncc3c(n2)N(C)C(=O)N(c2cc(NC(=O)c4cccc(C(F)(F)F)c4)ccc2C)C3)n(C)n1 | 5.55 ± 14
CC(C)N(CCC(=O)c1ccc2ccccc2c1)Cc1ccccc1.Cl | 1.95 ± 3.1
COc1c(C)c(C(=O)c2ccc(N)c(C(=O)[O][Na])c2)n2ccccc12 | 6.59 ± 7.5
COc1cc(Nc2ncc(F)c(Nc3ccc4c(n3)N(COP(=O)(O)O)C(=O)C(C)(C)O4)n2)cc(OC)c1OC [Fostamatinib (R788)] | 31.3 ± 1.3
CN(C)S(=O)(=O)c1ccc2c(c1)/C(=C/c1cc3c([nH]1)CCCC3)C(=O)N2 | 43.6 ± 21
COc1ccc(-c2ccc3c(N4CCOCC4)nc(N4C[C@@H](C)O[C@@H](C)C4)nc3n2)cc1CO | -3.76 ± 6.3
Cc1nc(Nc2n[nH]c3c2CN(C(=O)N[C@H](CN(C)C)c2ccccc2)C3(C)C)c2sccc2n1 | 61.8 ± 9.6
CCOc1cc(C(=O)N2CCC(N3CCN(C)CC3)CC2)ccc1Nc1ncc2c(n1)N(C1CCCC1)c1ccccc1C(=O)N2C | -3.15 ± 9.5
CCCS(=O)(=O)Nc1ccc(F)c(C(=O)c2c[nH]c3ncc(Cl)cc23)c1F | -8.04 ± 4.3
Cc1nc(Nc2ncc(C(=O)Nc3c(C)cccc3Cl)s2)cc(N2CCN(CCO)CC2)n1 [Dasatinib] | 10.6 ± 19

Compound | percent reduction in TR-FRET probe signal [%]
COc1cc2ncnc(Nc3ccc(F)c(Cl)c3)c2cc1OCCCN1CCOCC1 [Gefitinib (ZD1839)] | 5.46 ± 21
COc1ccc2cc(-c3[nH]c(-c4ccc(S(C)=O)cc4)nc3-c3ccncc3)ccc2c1 (stereo not drawn) [Tie2 kinase inhibitor] | 2.05 ± 9.9
Cc1nc(N)sc1-c1ccnc(Nc2ccc(N3CCOCC3)cc2)n1 | 10.3 ± 6.7
CC(C)(C)c1cnc(CSc2cnc(NC(=O)C3CCNCC3)s2)o1 | -4.82 ± 4.6
NC1(Cc2ccc(Cl)cc2)CCN(c2ncnc3[nH]ccc23)CC1 | 2.05 ± 3.4
C=CC(=O)Nc1ccc2ncnc(Nc3cccc(Br)c3)c2c1 | 12 ± 5.5
O=C1Nc2ccccc2/C1=C1\Nc2ccccc2C1=O [Indirubin] | -2.5 ± 6.6
COc1cc2ncnc(Oc3ccc(CC(=O)Nc4cnn(C(C)C)c4)cc3)c2cc1OC | 5.15 ± 13
Cn1sc(=O)n(Cc2ccccc2)c1=O | -18.6 ± 15
CCN(CC)CCCC(C)Nc1nc(C)cc(Nc2ccc3nc(C)cc(N)c3c2)n1.Cl.Cl.Cl (stereo not drawn) | -2.65 ± 9
N[C@@H]1CCCN(c2c(/C=C3\SC(=O)NC3=O)cccc2-c2ccccc2)C1 | -4.54 ± 7.8
Cc1cc(NC(=O)c2cccc(NC(=O)/C=C/CN(C)C)c2)ccc1Nc1nccc(-c2cccnc2)n1 | -7.17 ± 15
Oc1ccc(-c2nc(-c3ccc(F)cc3)c(-c3ccncc3)[nH]2)cc1 | -5.77 ± 4
CCn1c(-c2nonc2N)nc2c(C#CC(C)(C)O)ncc(OC[C@H]3CCCNC3)c21 | 8.8 ± 4.9
Cl.Cl.O=S(=O)(NCCNC/C=C/c1ccc(Br)cc1)c1cccc2cnccc12 | 9.74 ± 13
CN(c1ccccc1CNc1nc(Nc2ccc3c(c2)CC(=O)N3)ncc1C(F)(F)F)S(C)(=O)=O | 55.1 ± 4.3
C=CCc1ccc(O)c(-c2ccc(O)c(CC=C)c2)c1 [Honokiol] | 1.65 ± 8.9
O=C1NC(=O)/C(=C/c2ccc(-c3ccc(F)cc3O)o2)S1 | 16 ± 24
C[C@@H](Oc1cc(-c2cnn(C3CCNCC3)c2)cnc1N)c1c(Cl)ccc(F)c1Cl | 35.4 ± 13

From the supplement of paper PMC10720658
